# High-throughput results (PubChem)
# Compounds with a hit are over-represented: about 2.9% of the library has one in this group of screens.
# DAGLB inhibitor: diacylglycerol lipase beta (human) inhibition | actives 0.059% (n = 340,000) | Q8NCG7 | AID 504411 | inhibition, % at 5.17 µM | HEK293T DAGLB membrane lysate, EnzChek fluorogenic substrate; in the data active means inhibition above about 34%
# Myeloid diff 2: compounds promoting myeloid differentiation | ER-HoxA9 myeloid progenitors, lysozyme-GFP differentiation, flow cytometry | calls only at 10 µM | actives 1% (n = 360,000) | AID 624256;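 active means normalized GFP-positive differentiation at or above the plate's own cutoff, the solvent-only control mean plus 3 SD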;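 further: cells exposed to compound for four days before flow analysis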
# sPLA2-III inh: Blocks human group III sPLA2 activity; QFRET BODIPY PC-A2 liposome hydrolysis, fluorescence; actives 0.56% (n = 370,000); Q9NZ20; inhibition, % at 12.2 µM;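 active means inhibition above mean plus 3 SD of compounds lying within the high and low control bounds, cut at about 19% in these data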
# H9c2 protect: protects H9c2 cardiomyocytes from peroxide injury. H2O2 injury protection, ATPLite, 2 h. protection from H2O2 cell death, % at 20 µM. actives 0.63% (n = 360,000). AID 588492;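 active means compounds giving at least 50% protection of heart cells from peroxide-induced death in the single-dose screen, raw or plate-pattern-corrected value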
# ABHD5 PLIN5 PPI: blocks binding of human ABHD5 to perilipin-5. Q00G26+Q8WTS1. inhibition, % at 4 µM. AID 602281. actives 0.78% (n = 360,000). Split G. princeps luciferase complementation, luminescence, 4 h;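 active means inhibition above the mean inhibition across every tested compound plus 3 SD, cut at about 22% in these data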
# Rtt109 HAT inh: inhibitors of Candida albicans Rtt109/Vps75 histone acetyltransferase | purified Rtt109/Vps75, ThioGlo CoA-SH fluorescence, 4 h | inhibition, % at 34.9 µM | actives 0.16% (n = 330,000);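 active means inhibition of at least 50% in every replicate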
# Target sequence (Q5AAJ8 whole entry, looked up): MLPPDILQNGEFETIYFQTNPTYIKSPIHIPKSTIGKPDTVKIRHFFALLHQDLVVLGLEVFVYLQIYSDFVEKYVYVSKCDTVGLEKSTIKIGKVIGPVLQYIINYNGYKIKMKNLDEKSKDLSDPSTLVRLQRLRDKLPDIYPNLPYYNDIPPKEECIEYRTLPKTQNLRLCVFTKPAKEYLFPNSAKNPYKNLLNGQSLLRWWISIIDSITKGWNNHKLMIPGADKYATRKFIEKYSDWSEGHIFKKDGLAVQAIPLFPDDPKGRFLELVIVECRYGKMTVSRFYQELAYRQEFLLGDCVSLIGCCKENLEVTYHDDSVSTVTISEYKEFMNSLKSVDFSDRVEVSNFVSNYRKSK
# Hits are given with their value; 0 = inactive; ? = inconclusive; - = no result shown; + = active, no number; ! = not confirmed by another sample.
SMILES,DAGLB inhibitor,Myeloid diff 2,sPLA2-III inh,H9c2 protect,ABHD5 PLIN5 PPI,Rtt109 HAT inh
CC(=O)Nc1nc2ccccc2n1Cc1ccccc1,0,0,0,0,0,0
O=c1oc2cc(Cl)ccc2n1CSc1nc2ccccc2s1,0,+,0,0,0,0
CC(C)c1nnc(NC(=O)CCC(=O)N2CCN(C3c4ccccc4-c4ccccc43)CC2)s1,0,0,0,0,0,0
COc1cc(-c2nnc(SCC(=O)OC3CCCCC3)o2)cc(OC)c1OC,0,0,0,0,0,59
O=C(NC1CCCC1)c1ccc2nc(-c3ccco3)c(-c3ccco3)nc2c1,0,0,-,0,0,0
CC1(C)CC(=O)C(C=Nc2cc(C(=O)c3ccccc3)ccc2N)=C(O)C1,0,+,0,0,0,0
Cc1ccc(NC(=O)NNC(=O)COc2ccc3ccccc3c2)cc1,0,0,0,0,0,0
Cc1cc(=O)oc2cc(OCc3c(F)cccc3Cl)ccc12,-,-,0,-,-,-
COc1ccc(C2/C(=C(/O)c3ccc(C)cc3)C(=O)C(=O)N2C)cc1 (centres undefined),0,0,0,0,0,0
CC(C)(C)c1ccc(OCCCC(=O)NNC(=O)c2ccccc2O)cc1,0,0,0,52,0,0
COc1ccc(-c2c(C)nn3c(C)cc(C)nc23)cc1,0,0,0,0,0,58
O=C(O)CC1c2ccccc2CCN1S(=O)(=O)c1ccccc1 (centres undefined),-,0,0,0,0,-
CC(C)OCCCn1c(=N)c(C(N)=S)cc2c(=O)n3ccccc3nc21,0,+,0,0,0,0
O=[N+]([O-])c1ccccc1C=Nn1c(-c2cc(-c3ccccc3)n[nH]2)n[nH]c1=S,-,-,0,-,-,-
COc1ccc(/C=C/C(=O)Nc2cc(C)nn2-c2nc3ccccc3n2Cc2cccc([N+](=O)[O-])c2)cc1,0,0,0,0,0,0
COc1cc(-c2nnc(COC(=O)CSc3cc(C)c4ccccc4n3)o2)cc(OC)c1OC,0,0,0,0,0,0
Nc1ccc(-n2cnc3cc([N+](=O)[O-])ccc32)cc1,0,+,0,0,0,0
COc1ccc(-n2c(SCC(=O)Nc3ccc4c(c3)OCO4)nc3ccccc3c2=O)cc1,0,+,0,0,0,0
O=C(/C=C/c1ccco1)Nc1nnc(-c2ccco2)s1,0,+,0,0,0,0
COc1ccc2cc(-c3[nH]ncc3CN3C[C@@H]4CCC[C@H]3C4)ccc2c1,0,0,0,0,23,0
CCc1cc(CNC(=O)c2cccc(OC3CCN(S(C)(=O)=O)CC3)c2)on1,0,0,0,0,0,0
CCOC(=O)N1CCC(n2c(SCC(=O)NCc3ccco3)nc3ccsc3c2=O)CC1,0,0,-,0,0,0
O=C(Nc1ccc(Cl)cc1)N[C@H]1CC[C@H](CCn2cc(-c3ccccc3F)nn2)O[C@@H]1CO,-,0,0,-,0,-
COc1ccc(NC(=O)CSc2nc(O)cc(=O)n2-c2ccc(OC)cc2)cc1,0,+,0,0,0,0
CC(C)c1nnc(NC(=O)CCC(=O)NCc2cccs2)s1,0,0,0,0,0,53
SMILES,DAGLB inhibitor,Myeloid diff 2,sPLA2-III inh,H9c2 protect,ABHD5 PLIN5 PPI,Rtt109 HAT inh
C#CCOCCOCCOCCNc1nc(N2CCN(C(=O)CCCCCCCCCCNC(=O)Cn3cc(CCCCCN)nn3)CC2)nc(N2CCN(C(=O)CCCCCCCCCCNC(=O)[C@@H](CCSC)n3cc(CCO)nn3)CC2)n1,0,0,-,0,57,0
CCN1CCN(Cc2nnc(-c3ccccc3)o2)CC1,0,0,0,0,0,0
CC1CCN(S(=O)(=O)c2ccc(C(=O)NNC(=O)C3CC3)cc2)CC1,0,0,0,0,0,0
O=C(NCc1ccc(Cl)cc1)NCC(F)(F)F,0,0,0,0,0,0
Cc1ccc(Nc2nc(N)nc(N)c2N=O)cc1C,-,0,-,0,0,-
COC(=O)c1c(C)[nH]c(C(=O)/C=C/c2ccccc2)c1C,0,+,0,0,0,0
O=C(CSc1ccc2ccccc2n1)N/N=C/c1ccccc1O,0,0,0,55,0,0
COc1ccc(NC(=O)CSc2nc3ccncc3[nH]2)c(OC)c1,0,0,0,0,0,0
Nc1nc(C(c2ccccc2)c2ccccc2)cs1,0,+,0,0,0,0
CCCN(C(=O)C1CCCN(c2ncnc3c2nc2n3CCCCC2)C1)c1ccc(F)cc1 (centres undefined),0,0,0,0,0,0
COc1ccc(C(=O)Nc2ccc3c(c2)n(C)c(=O)n3C)cc1OC,0,0,0,0,0,0
Cc1ccc(N2C(N)=NC(N)=NC2(C)C)c(C)c1,0,?,0,0,0,0
COc1ccc(Nc2ccccc2N)cc1,0,+,0,0,0,0
c1ccc(COc2ncnc3c2ncn3CCCN2CCN(c3ccccn3)CC2)cc1,0,0,0,0,0,0
COc1cc(/C=C/C(=O)Nc2ccc3nc4n(c(=O)c3c2)CCCC4)cc(OC)c1OC,0,0,0,54.5,0,0
O=C(CC1SC(=O)N(c2ccccc2)C1=O)Nc1ccccc1 (centres undefined),0,0,0,0,0,0
Cc1ccn2c(NC3CCCCC3)c(C(C)C)nc2c1,0,0,0,0,0,0
Cc1ccc(OCCC(=O)OCC(=O)Nc2cc(S(=O)(=O)N(C)C)ccc2C)cc1,0,+,0,0,0,0
COc1cc(NC(=O)c2ccc(N)nc2)cc(C(=O)Nc2cccc(C(F)(F)F)c2)c1,0,+!,0,0,0,0
COc1cc2ccc(=O)oc2c(O[C@@H]2O[C@H](CO)[C@@H](O)[C@H](O)[C@H]2O)c1O,0,0,0,0,0,0
CCOc1ccc(S(=O)(=O)N2CCC(C(=O)OC(C)C(=O)N(C)C3CCCCC3)CC2)cc1 (centres undefined),0,0,0,0,0,0
CCn1c(CCn2c3ccccc3c3ccccc32)n[nH]c1=S,0,0,0,0,0,50
Cc1cccc(C(=O)Nc2ccc(C(=O)N/N=C/c3ccc(C)o3)cc2)c1,0,?,0,0,0,0
Cc1ccccc1N1C(N)=NC(N)=NC1(C)C,0,+,0,-,0,0
O=C(CCc1nc2ccccc2c(=O)[nH]1)N1CCN(S(=O)(=O)c2cccc(F)c2)CC1,0,0,0,52,0,0
SMILES,DAGLB inhibitor,Myeloid diff 2,sPLA2-III inh,H9c2 protect,ABHD5 PLIN5 PPI,Rtt109 HAT inh
CN(C(=O)c1ccc2c(c1)OCO2)C1CCCCC1,0,0,0,0,0,0
COc1ccc(C(C[N+](=O)[O-])c2c(C)cc3ccccn23)cc1 (centres undefined),0,0,0,0,0,0
CCN(CC)c1ccc(/C=N/NC(=O)c2ccc3nc[nH]c3c2)c(O)c1,0,+,-,0,0,0
CC(C)(C)c1ccc(C(=O)NNC(=O)c2ccccc2Br)cc1,0,0,0,0,0,0
CS(=O)(=O)c1nc2ccccc2n1Cc1ccccc1,0,0,0,0,0,0
CCOC(=O)C1=C(CSc2nc(CC)c(C)cc2C#N)OC(N)=C(C#N)C1c1ccc(OC)cc1 (centres undefined),0,+,0,0,0,0
